# Compounds without any hit were thinned out: in the full panel of roughly 83,000, 20% have a hit.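 Growth was measured after 48 h exposure to one concentration of compound in 96-well plates. Values under 10 count as active.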 A number with no mark means an inactive call.
# System: MDA-MB-468 breast
# Assay: NCI-60 one-dose screen, 48 h (100 = growth as untreated, 0 = no growth, -100 = all killed)
# Conditions: 10 µM unless noted
row,SMILES,growth
1,CC(=O)c1c(C)nc(-c2cc(C)cc(Cl)c2)nc1-c1cccc(Oc2ccccc2)c1,60.8%
2,Cc1c(C(=O)O)c(=O)n(-c2ccccc2)n1C,127%
3,CC(=O)Nc1ccc(-n2c(O)c(/C=N/NC(=O)Cc3ccccc3Nc3c(Cl)cccc3Cl)sc2=S)cc1,94.2%
4,CC1(C)CC[C@]2(C(=O)N3CCOCC3)CC[C@]3(C)C(=CC[C@@H]4[C@@]5(C)C/C(=C/c6ccccn6)C(=O)C(C)(C)[C@@H]5CC[C@]43C)[C@@H]2C1,40.8%
